Consider three molecules from PubChem BioAssay (NCATS).

Records with an inconclusive call do not appear. The source made the active and inactive calls. The call rests on the fitted dose curve; in most records, active means well fitted inhibition curve with a large enough effect; inconclusive means small, poorly fitted or top-dose-only effect; inactive means flat fitted curve, though single readings scatter.

What all share (test): qHTS profiling for inhibitors of Plasmodium falciparum proliferation (AID 504749); further: nearly all actives have a fitted effect of over 60% in size
What all share (settings): P. falciparum in erythrocytes, SYBR Green DNA, 72 h; series mostly up to 28.7 µM

One test has as its system DIV17. The procedure, abridged:
(§1)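 Readout was DNA-dye fluorescence from lysed cultures, ex 485/em 535 nm. Parasitized red cells had grown 72 h with compound; data scaled between 0.29 uM artemisinin and DMSO wells and corrected using vehicle-only plates.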

In a further test the test system is DIV30. The procedure, abridged: as §1
The next test deals with ECU. The procedure, abridged:
as §1

In the next test the test system is FAB9. The procedure, abridged: as §1
For the next test, the system named is GB4. The procedure, abridged: as §1
For another test, the system named is HB3. The procedure, abridged: as §1
A further test has as its system ICS. The procedure, abridged:
as §1

The subject of another test is JCK. The procedure, abridged:
as §1

In the next test the test system is N140. The procedure, abridged: as §1
The test system of the next test is Dd2. The procedure, abridged: as §1
Potency means the concentration at half of the fitted maximal effect.

Take `C=CCNC1=C2C[C@@H](C)C[C@H](OC)[C@H](O)[C@@H](C)/C=C(\C)[C@H](OC(N)=O)[C@@H](OC)/C=C\C=C(/C)C(=O)NC(=CC1=O)C2=O`: the Potency is 1.2 µM (active) in the test with DIV17; 1.69 µM (active) in the test with DIV30; 1 µM (active) in the test on ECU; 11.2 µM (active) with FAB9; 1.51 µM (active) in the test on GB4; 2 µM (active) in the test on HB3. Also, the Potency with ICS was 0.708 µM (active); in the test with JCK it was 12.6 µM (active); with N140, 0.891 µM (active).

For `CCCOc1ccc2nc(NC(=O)OC)sc2c1`, the Potency entry with DIV17, with DIV30, in the test with Dd2, in the test on ECU, in the test on FAB9 and in the test with GB4 was “inactive” each time. Also, the Potency entry in the test with HB3, with ICS, in the test on JCK and with N140 was “inactive” throughout.

In the case of `COC1C(OC(=O)/C=C/C=C/C=C/C=C/C(=O)O)CCC2(CO2)C1C1(C)OC1CC=C(C)C` (stereo not drawn), the Potency in the test on DIV17 was 5.36 µM (active); in the test on Dd2, 0.0398 µM (active); with GB4 it was 1.69 µM (active). Besides, the Potency result with JCK was “inactive”.
